Laboratory results taken from PubChem BioAssay AID1159580 (chemical genetic matrix, 2015).
Values joined by “and” are separate entries in the source; they are usually repeats but may differ in a detail not shown here. Equal values may be shown once. About 2,000 (36%) of roughly 5,500 compounds were called active. Roughly 18% stayed inconclusive and do not appear here. Some of the results follow. A number with no mark means an inactive call. No stated cut-off is given here; in the data, active means normalized growth mostly below about 0.91 (no sharp cut-off); inconclusive means no clear call, values can overlap the other calls; inactive means mostly above about 0.92.

Assay: chemical genetic growth profiling, strain panel (AID 1159580);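 further: tested at 20 µM; growth read once vehicle control cultures reached saturation at 30 °C; 1 = growth at the plate median or of vehicle wells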
Conditions: S. cerevisiae deletion strains, growth OD

N[C@H](Cc1cc(I)c(Oc2ccc(O)c(I)c2)c(I)c1)C(=O)O showed a normalized growth (locus YAL013W, strain DEP1, stronger effect = lower value) of 1.01, a normalized growth (locus YAL021C, strain ccr4, stronger effect = lower value) of 1.03 and a normalized growth (locus YAL026C, strain drs2, stronger effect = lower value) of 0.982. For the same compound, the normalized growth (locus YAL030W, strain snc1, stronger effect = lower value) was 1, the normalized growth (locus YBL061C, strain skt5, stronger effect = lower value) was 0.994 and the normalized growth (locus YBR009C, strain hhf1, stronger effect = lower value) was 0.893 (active). It also gave a normalized growth (locus YBR021W, strain FUR4, stronger effect = lower value) of 0.989, a normalized growth (locus YBR023C, strain chs3, stronger effect = lower value) of 0.986 and a normalized growth (locus YBR171W, strain sec66, stronger effect = lower value) of 0.996. The normalized growth (locus YBR229C, strain ROT2, stronger effect = lower value) was 1, the normalized growth (locus YBR231C, strain swc5, stronger effect = lower value) was 1 and the normalized growth (locus YBR279W, strain paf1, stronger effect = lower value) was 0.991. The normalized growth (locus YCL011C, strain gbp2, stronger effect = lower value) was 1, the normalized growth (locus YCL016C, strain dcc1, stronger effect = lower value) was 0.981 and the normalized growth (locus YCL029C, strain bik1, stronger effect = lower value) was 1.01. The normalized growth (locus YCL061C, strain MRC1, stronger effect = lower value) was 0.987, the normalized growth (locus YCL069W, strain vba3, stronger effect = lower value) was 1 and the normalized growth (locus YCR088W, strain abp1, stronger effect = lower value) was 1. For the same compound, the normalized growth (locus YDL005C, strain med2, stronger effect = lower value) was 1, the normalized growth (locus YDL035C, strain GPR1, stronger effect = lower value) was 0.992 and the normalized growth (locus YDL040C, strain nat1, stronger effect = lower value) was 1.01. The normalized growth (locus YDL074C, strain BRE1, stronger effect = lower value) was 0.939, the normalized growth (locus YDL101C, strain DUN1, stronger effect = lower value) was 0.998 and the normalized growth (locus YDL134C, strain PPH21, stronger effect = lower value) was 1. The normalized growth (locus YDL185W, strain tfp1, stronger effect = lower value) was 0.996, the normalized growth (locus YDL192W, strain arf1, stronger effect = lower value) was 0.987 and the normalized growth (locus YDR001C, strain nth1, stronger effect = lower value) was 1.01. It also gave a normalized growth (locus YDR069C, strain doa4, stronger effect = lower value) of 0.992, a normalized growth (locus YDR101C, strain arx1, stronger effect = lower value) of 0.974 and a normalized growth (locus YDR137W, strain rgp1, stronger effect = lower value) of 0.985. It also gave a normalized growth (locus YDR150W, strain NUM1, stronger effect = lower value) of 1.05, a normalized growth (locus YDR159W, strain sac3, stronger effect = lower value) of 0.978 and a normalized growth (locus YDR162C, strain NBP2, stronger effect = lower value) of 0.999. The normalized growth (locus YDR195W, strain ref2) was 1, the normalized growth (locus YDR297W, strain sur2, stronger effect = lower value) was 0.996 and the normalized growth (locus YDR318W, strain mcm21, stronger effect = lower value) was 0.917 (active). For the same compound, the normalized growth (locus YDR334W, strain swr1, stronger effect = lower value) was 0.997, the normalized growth (locus YDR335W, strain msn5, stronger effect = lower value) was 0.999 and the normalized growth (locus YDR388W, stronger effect = lower value) was 0.985. For the same compound, the normalized growth (locus YDR392W, strain spt3, stronger effect = lower value) was 0.748, the normalized growth (locus YDR502C, strain sam2, stronger effect = lower value) was 0.977 and the normalized growth (locus YEL003W, strain gim4, stronger effect = lower value) was 0.998. It also gave a normalized growth (locus YEL037C, strain rad23, stronger effect = lower value) of 1, a normalized growth (locus YEL061C, strain CIN8 (second series), stronger effect = lower value) of 1 and a normalized growth (locus YEL061C, strain CIN8, stronger effect = lower value) of 1.01. The normalized growth (locus YER015W, strain faa2, stronger effect = lower value) was 1, the normalized growth (locus YER016W, strain bim1, stronger effect = lower value) was 0.995 and the normalized growth (locus YER110C, stronger effect = lower value) was 1. For the same compound, the normalized growth (locus YER111C, strain swi4, stronger effect = lower value) was 0.993, the normalized growth (locus YER155C, strain BEM2 (second series), stronger effect = lower value) was 0.958 and the normalized growth (locus YER155C, strain BEM2, stronger effect = lower value) was 0.997. The normalized growth (locus YER167W, strain BCK2, stronger effect = lower value) was 0.946, the normalized growth (locus YFR010W, strain ubp6, stronger effect = lower value) was 0.997 and the normalized growth (locus YGL078C, strain dbp3, stronger effect = lower value) was 0.98. It also gave a normalized growth (locus YGL086W, strain mad1, stronger effect = lower value) of 0.946, a normalized growth (locus YGL167C, strain pmr1, stronger effect = lower value) of 1 and a normalized growth (locus YGL173C, strain kem1, stronger effect = lower value) of 0.952. For the same compound, the normalized growth (locus YGL227W, strain vid30, stronger effect = lower value) was 0.993, the normalized growth (locus YGL240W, strain doc1, stronger effect = lower value) was 0.973 and the normalized growth (locus YGL248W, strain PDE1, stronger effect = lower value) was 0.998. It also gave a normalized growth (locus YGL253W, strain hxk2, stronger effect = lower value) of 0.981, a normalized growth (locus YGR078C, strain PAC10, stronger effect = lower value) of 0.966 and a normalized growth (locus YGR135W, strain pre9, stronger effect = lower value) of 0.959. The normalized growth (locus YGR229C, strain SMI1, stronger effect = lower value) was 0.981, the normalized growth (locus YGR252W, strain gcn5, stronger effect = lower value) was 0.87 and the normalized growth (locus YHR013C, strain ard1, stronger effect = lower value) was 0.971. For the same compound, the normalized growth (locus YHR027C, strain rpn1, stronger effect = lower value) was 0.997, the normalized growth (locus YHR030C, strain SLT2, stronger effect = lower value) was 0.997 and 1.05 and the normalized growth (locus YHR079C, strain IRE1 (second series), stronger effect = lower value) was 0.999. For the same compound, the normalized growth (locus YHR079C, strain IRE1, stronger effect = lower value) was 1.05, the normalized growth (locus YHR094C, strain hxt1, stronger effect = lower value) was 0.999 and the normalized growth (locus YHR129C, strain ARP1, stronger effect = lower value) was 1. For the same compound, the normalized growth (locus YHR142W, strain chs7, stronger effect = lower value) was 0.964, the normalized growth (locus YHR200W, strain rpn10, stronger effect = lower value) was 0.992 and the normalized growth (locus YIL066C, strain RNR3, stronger effect = lower value) was 0.951. The normalized growth (locus YIL073C, strain SPO22, stronger effect = lower value) was 0.967, the normalized growth (locus YIL125W, strain kgd1, stronger effect = lower value) was 0.99 and the normalized growth (locus YIR030C, strain dcg1, stronger effect = lower value) was 0.993. The normalized growth (locus YJL092W, strain hpr5, stronger effect = lower value) was 0.998, the normalized growth (locus YJL095W, strain BCK1 (second series), stronger effect = lower value) was 0.865 (active) and the normalized growth (locus YJL095W, strain BCK1, stronger effect = lower value) was 0.964 and 1.04. For the same compound, the normalized growth (locus YJL115W, strain asf1, stronger effect = lower value) was 0.998, the normalized growth (locus YJL129C, strain trk1, stronger effect = lower value) was 0.97 and the normalized growth (locus YJL134W, strain LCB3, stronger effect = lower value) was 1. The normalized growth (locus YJL154C, strain vps35, stronger effect = lower value) was 1, the normalized growth (locus YJL164C, strain tpk1, stronger effect = lower value) was 0.911 (active) and the normalized growth (locus YJL166W, strain qcr8, stronger effect = lower value) was 0.884 (active). For the same compound, the normalized growth (locus YJL168C, strain set2, stronger effect = lower value) was 0.996, the normalized growth (locus YJL187C, strain SWE1 (second series), stronger effect = lower value) was 1.01 and the normalized growth (locus YJL187C, strain SWE1, stronger effect = lower value) was 1.01. For the same compound, the normalized growth (locus YJR043C, strain POL32, stronger effect = lower value) was 0.996 and the normalized growth (locus YJR066W, strain TOR1, stronger effect = lower value) was 0.99.
